Most compounds without a hit are left out; they make up all but 1.6% or so of the library.
NPR2 activator: GC-B (human) receptor activation | HEK293-GC-B cells, CNP EC30, cGMP TR-FRET; 0% at EC30 CNP, 100% saturating CNP | activation, % at 10 µM | 370,000 compounds, 0.11% hits;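 active = activation at 10 µM reaching about 35% in either raw or pattern-adjusted values, limit read from the data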
GC-A act: GC-A (human) enzyme activation. HEK293 GC-A cells, cGMP TR-FRET, EC30 ANP; 0% at EC30 ANP, 100% saturating ANP. 370,000 compounds, 0.14% hits. AID 1671463. activation, % at 10 µM; in the data active = activation above about 40%
Efflux pump inh: inhibitors of Candida antifungal efflux pumps expressed in yeast. S. cerevisiae Candida pump triplex, Nile Red efflux. inhibition, % at 10 µM. 330,000 compounds, 0.44% hits. AID 485275;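 active = plate passing quality check with inhibition over a set limit, or well fluorescence over plate mean plus 4 SD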;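 note: Nile Red retained in pooled yeast measured as flow cytometry median fluorescence; higher means more Nile Red kept so more efflux inhibition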
V-ATPase pHluor: alters yeast V-ATPase proton transport; S. cerevisiae, pHLuorin cytosolic pH fluorescence; response, % at 10 µM; 350,000 compounds, 0.37% hits; in the data active = response mostly above about 7.3%, no sharp cut-off; inactive = mostly below about 5.4%; note: actives read high
Rce1 inhib: yeast Ras-converting enzyme inhibition; 290,000 compounds, 0.27% hits; yeast membranes, quenched prenylated peptide cleavage fluorescence; calls only; Q03530; AID 2563;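 active = fall in fluorescence gain of 50% or more versus controls, with final raw signal at or below 3038400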
NSD2 inh: NSD2 (human) methyltransferase inhibition. O96028. NSD2 peptide methylation, AlphaScreen, 120 min. inhibition, % at 12.5 µM. 310,000 compounds, 0.54% hits. AID 743445; in the data active = inhibition above about 50%
Target sequence (O96028 whole entry, looked up): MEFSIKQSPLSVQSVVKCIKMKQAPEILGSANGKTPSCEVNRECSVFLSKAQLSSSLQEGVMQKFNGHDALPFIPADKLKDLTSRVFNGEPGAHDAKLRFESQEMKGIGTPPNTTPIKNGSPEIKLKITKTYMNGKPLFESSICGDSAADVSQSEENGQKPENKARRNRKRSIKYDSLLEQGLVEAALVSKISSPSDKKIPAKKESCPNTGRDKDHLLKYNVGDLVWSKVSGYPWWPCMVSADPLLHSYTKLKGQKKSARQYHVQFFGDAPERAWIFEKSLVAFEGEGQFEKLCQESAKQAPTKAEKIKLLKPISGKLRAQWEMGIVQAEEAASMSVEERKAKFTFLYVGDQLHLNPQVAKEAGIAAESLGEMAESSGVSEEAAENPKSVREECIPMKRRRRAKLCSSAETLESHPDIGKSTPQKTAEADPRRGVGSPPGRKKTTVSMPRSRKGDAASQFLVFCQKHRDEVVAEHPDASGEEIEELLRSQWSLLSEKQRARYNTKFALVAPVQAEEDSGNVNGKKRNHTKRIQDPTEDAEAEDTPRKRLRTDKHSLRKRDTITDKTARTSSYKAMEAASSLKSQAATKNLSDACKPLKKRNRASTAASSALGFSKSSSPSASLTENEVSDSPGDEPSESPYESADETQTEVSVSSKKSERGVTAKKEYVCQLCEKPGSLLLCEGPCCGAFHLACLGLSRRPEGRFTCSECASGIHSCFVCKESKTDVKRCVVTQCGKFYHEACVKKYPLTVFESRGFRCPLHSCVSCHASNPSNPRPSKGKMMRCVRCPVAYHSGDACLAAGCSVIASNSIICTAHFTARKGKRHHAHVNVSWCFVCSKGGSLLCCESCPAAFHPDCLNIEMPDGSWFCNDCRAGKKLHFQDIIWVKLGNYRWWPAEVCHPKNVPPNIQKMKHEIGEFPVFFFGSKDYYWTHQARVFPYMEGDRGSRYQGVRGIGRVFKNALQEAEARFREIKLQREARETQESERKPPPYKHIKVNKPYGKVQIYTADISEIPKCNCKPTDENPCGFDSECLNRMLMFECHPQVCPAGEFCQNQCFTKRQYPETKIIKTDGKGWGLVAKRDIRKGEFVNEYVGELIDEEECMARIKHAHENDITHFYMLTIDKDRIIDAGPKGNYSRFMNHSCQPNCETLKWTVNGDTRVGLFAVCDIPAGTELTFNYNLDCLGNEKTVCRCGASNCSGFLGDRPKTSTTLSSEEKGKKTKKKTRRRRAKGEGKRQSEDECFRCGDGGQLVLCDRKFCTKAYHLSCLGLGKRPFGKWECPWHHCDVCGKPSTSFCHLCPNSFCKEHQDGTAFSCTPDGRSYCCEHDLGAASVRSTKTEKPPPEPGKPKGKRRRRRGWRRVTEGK
Cmpd fluor yeast: counter-screen for efflux pump inhibitors: compound fluorescence. S. cerevisiae AD/pABC3, flow cytometry. 1,700 compounds, 4% hits. fluorescence ratio to DMSO, % at 10 µM. shares compounds with Efflux pump inh. AID 588517;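 active = fluorescence ratio to DMSO above its plate's cutoff, the plate mean ratio plus 5 SD, cut at about 210% in these data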;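 note: unstained yeast with no Nile Red so the signal is compound autofluorescence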
Mdr1 pump inh: blocks the Candida albicans Mdr1 efflux pump in yeast; inhibition, % at 10 µM; 1,700 compounds, 1% hits; S. cerevisiae AD/CaMDR1, Nile Red efflux, flow cytometry; AID 588518; shares compounds with Efflux pump inh; in the data active = inhibition above about 26%;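 note: higher means more Nile Red retained so more efflux inhibition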
Cdr2 pump inh: Candida Cdr2 efflux pump inhibition; shares compounds with Efflux pump inh; S. cerevisiae AD/CaCDR2, Nile Red retention, flow cytometry; Nile Red retention ratio vs DMSO, % at 10 µM; 1,700 compounds, 4% hits; AID 588520; in the data active = Nile Red retention ratio vs DMSO above about 190%;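 note: higher ratio means more blocking of Cdr2 efflux of the dye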
CaCdr1 efflux inh: blocks the Candida albicans Cdr1 efflux pump in yeast. shares compounds with Efflux pump inh. S. cerevisiae AD/CaCDR1, Nile Red efflux, flow cytometry. inhibition, % at 10 µM. 1,700 compounds, 1% hits. AID 588522;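 active = inhibition above the screen-wide mean plus twice its standard deviation, cut at about 32% in these data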
A number is an active result; 0 = inactive; - = no result given; + = active, no number.

SMILES	NPR2 activator	GC-A act	Efflux pump inh	V-ATPase pHluor	Rce1 inhib	NSD2 inh	Cmpd fluor yeast	Mdr1 pump inh	Cdr2 pump inh	CaCdr1 efflux inh
O=C1/C(=C/c2cccs2)SC(=S)N1NS(=O)(=O)c1ccccc1	0	0	0	0	0	0	0	0	0	0
CCC(C)C(=O)Nc1ccc(S(=O)(=O)Nc2nccs2)cc1 (stereo not given)	0	0	0	0	0	0	-	-	-	-
COC(=O)[C@]12C[C@H](CC(=O)NCC34CC5CC(CC(C5)C3)C4)C(=O)N(Cc3ccco3)C1=C[C@H](C(C)(C)C)O[C@@H]2C	0	0	-	-	-	-	-	-	-	-
CC1CCc2c(sc3nc(CN4CCOCC4)nc(N4CCc5ccccc5C4)c23)C1 (stereo not given)	0	0	20	0	0	0	0	0	0	0
Cc1ccc2[nH]cc(/C=C/c3cc[n+](C)cc3)c2c1	0	0	9.3	0	0	0	908	0	0	0
Cc1cc(C(=O)O)n(C(C)(C)C)n1	0	0	2.0	0	0	0	0	0	0	0
Cc1ccc(S(=O)(=O)c2nc(Nc3ccccc3N3CCOCC3)sc2Cl)cc1	0	0	7.5	0	0	-	0	0	0	0
Cc1nn(C)c(C)c1/C=N/NC(=O)CCn1cc([N+](=O)[O-])cn1	0	0	14	0	0	0	0	0	0	0
O=C(Nc1cc(S(=O)(=O)N2CCOCC2)ccc1N1CCCC1)c1cc2c(s1)CCCC2	0	0	-	-	-	-	-	-	-	-
COc1ccc2cc3cc(C(=O)N4CCN(Cc5ccc6c(c5)OCO6)CC4)oc3nc2c1	0	0	0.6	0	0	0	0	0	0	0
COc1ccc(NC(=O)Cn2cc(S(=O)(=O)Cc3ccccc3)c3ccccc32)c(OC)c1	0	0	9.6	0	0	0	0	0	0	0
O=C(Nc1ccc(Cl)c(Cl)c1)C1CCN(c2nnc(-n3cccc3)s2)CC1	0	0	-	-	-	0	-	-	-	-
CCOc1ccccc1-c1nc(C(N)=O)c2[nH]c(=O)n(-c3ccccc3)c2n1	0	0	0	0	0	0	0	0	0	0
O=C(NCCC1=CCCCC1)C1CCC(CNc2nc(=S)[nH]c3ccccc23)CC1 (stereo not given)	0	0	1.1	0	0	0	0	0	0	0
CC1=C2NC(N)=[N+](Cc3ccc4c(c3)OCO4)CC2NOC1 (stereo not given)	0	0	-	-	-	-	-	-	-	-
Cc1ccc(/C=C/c2ccc(N(C)C)cc2)[n+](C)c1	0	0	4.4	0	0	0	+	34	0	0
O=C(Nc1ccc2ccccc2c1)NC1CCCCN(Cc2ccc(Cl)cc2)C1=O (stereo not given)	0	0	-	-	-	-	-	-	-	-
NC(=O)c1nc(-c2cccs2)nc2c1[nH]c(=O)n2-c1ccc(F)cc1	0	0	0	0	0	-	0	0	0	0
O=C(Oc1ccccc1/C=C\C(=O)c1cc2ccccc2o1)c1ccccc1	0	0	15.7	0	0	0	0	0	0	0
O=C(CCc1ccccc1)N[C@H]1[C@H](OCc2ccccc2)CCC[C@@]12C(=O)N(Cc1ccccc1)c1ccc(-c3ccsc3)cc12	0	0	-	-	-	-	-	-	-	-
CN1CCN(Cc2cc(Cl)c3cccnc3c2OC(=O)c2cccs2)CC1	0	0	11	0	0	0	0	0	0	0
CCCN1CCS(=O)(=O)N(Cc2cn(Cc3ccc(OC)cc3)nn2)C(C(=O)OC)C1 (stereo not given)	0	0	-	-	-	-	-	-	-	-
COC(=O)[C@]12C[C@H](CC(=O)NCc3cccs3)C(=O)N(CCc3ccc(OC)c(OC)c3)C1=C[C@H](C1CCCC1)O[C@@H]2C	0	0	-	-	-	-	-	-	-	-
COc1ccc2c(c1)c1ccccc1n2C	0	0	0	0	0	0	-	-	-	-
Cc1sc(NC(=S)NC(=O)c2cccs2)nc1-c1ccc(C(C)C)cc1	0	0	0.9	0	0	0	0	0	0	0
SMILES	NPR2 activator	GC-A act	Efflux pump inh	V-ATPase pHluor	Rce1 inhib	NSD2 inh	Cmpd fluor yeast	Mdr1 pump inh	Cdr2 pump inh	CaCdr1 efflux inh
CCOC(=O)Cc1nc(N2CCN(Cc3cccc4c3OCO4)CC2)c2c(C)c(C(=O)OCC)sc2n1	0	0	-	-	-	0	-	-	-	-
CN(C)C(CNC(=O)c1cccc(NS(=O)(=O)c2ccc(Br)cc2)c1)c1ccco1 (stereo not given)	0	0	0	0	0	0	-	-	-	-
COc1cccc(C(=O)O/N=C(\N)c2ccncc2)c1OC	0	0	13	0	0	-	0	0	0	0
O=C(NCc1ccc(Cl)cc1)N1CCc2ccccc2C1	0	0	1.3	0	-	0	0	0	0	0
CNc1ccc(Br)cc(C(=O)/C=C/c2cc(OC)ccc2OC)c1=O	0	0	0	0	0	0	-	-	-	-
Cc1ccc(C(=O)NCC(=O)OCc2csc(-c3ccccc3)n2)cc1	0	0	6.8	0	0	0	0	0	0	0
O=C(c1cc(Cl)cc(Cl)c1)N1CC[C@H]2[C@H](CCCN2Cc2ccc(F)cc2)C1	0	0	-	-	-	-	-	-	-	-
O=C(Cn1c(=O)c2cccn2c2cccnc21)NCCCN1CCN(c2ccccc2)CC1	0	0	-	-	-	-	-	-	-	-
COC(=O)Cn1cc(/C=C/c2cc[n+](C)cc2)c2ccccc21	0	0	0	0	0	0	0	0	0	0
CCNC(=S)NNC(=O)CSc1nnc(-c2ccccc2)n1-c1ccc(Cl)cc1	0	0	-	-	-	0	-	-	-	-
Cc1cc(C2CC(=O)Nc3ccccc3S2)c(C)s1 (stereo not given)	0	0	0	0	0	0	0	0	0	0
C=CCn1c(=S)[nH]c2sccc2c1=O	0	0	0.8	0	0	0	0	0	0	0
CCN1/C(=C/c2ccc3cccc(C)c3[n+]2CC)Sc2ccccc21	0	0	2.4	0	0	0	+	0	0	0
CN(C)c1ccc(/C=C/c2cc[n+](C)cc2)cc1	0	0	130	0	0	0	+	+	488	+
O=S1(=O)c2ccc(N3CCN(Cc4ccccc4F)CC3)cc2Oc2ccccc2CN1Cc1cn(Cc2ccccc2C(F)(F)F)nn1	0	0	-	-	-	-	-	-	-	-
COc1ccc(C)cc1NC(=O)C1CC(=O)OC12CCCCC2 (stereo not given)	0	0	1.3	0	0	0	0	0	0	0
COc1ccc2c(c1)c(/C=C/c1cc[n+](C)cc1)cn2C	0	0	16	0	0	0	+	0	0	0
CCCC1CCC2(CCC(=O)N2CCSc2ccccc2)CC1 (stereo not given)	0	0	-	-	-	-	-	-	-	-
Cc1ccc(CNC(=O)CCc2c(C)nn(-c3ccc(N4CCOCC4)nn3)c2C)cc1	0	0	2.0	0	0	0	0	0	0	0
COc1ccccc1NC(=O)OCCN1CCCC12CCC(c1ccccc1)CC2 (stereo not given)	0	0	-	-	-	-	-	-	-	-
